Hits are enriched below; roughly 3.2% of the tested compounds scored in any of these assays.
ANO1 block: inhibitors of mouse TMEM16A calcium-activated chloride channel | 310,000 tested, 1.2% active | normalized B-score (activity score, 25-100; higher = stronger inhibition) at 10 µM | HEK293 TMEM16A/YFP iodide influx fluorescence, ionomycin | AID 588511 | Q8BHY3;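 active = ratio plate-corrected score three or more library SD toward inhibition, starting fluorescence score within five deviations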;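 also: score derived from kinetic fluorescence span divided by baseline fluorescence per well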
TMEM16A act: activators or potentiators of mouse TMEM16A chloride channel; 340,000 tested, 0.3% active; Q8BHY3; B-score at 10 µM; AID 623877; HEK293 TMEM16A/YFP-H148Q/I152L, iodide quench fluorescence; hits give low values;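 active = fluorescence-ratio B-score plate-corrected deviation score at least 3 library SD below zero, with starting fluorescence score within 5 deviations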;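 also: channel opened by trigger with iodide after compound preincubation; score built on the fluorescence ratio of max minus min over baseline; more negative score means more quench and so TMEM16A activation or potentiation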
CHT block: inhibits the human high affinity choline transporter; 310,000 tested, 0.86% active; B-score at 10 µM; CHT-expressing cells, membrane potential dye, choline response; hits give low values;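 active = B-score over 3 SD under the library average, and starting fluorescence ratio not unusually high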;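 also: choline stimulus applied at its EC90 after an EC20 pre-addition; B-score computed on integrated fluorescence ratio after choline addition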
CHT PAM: allosteric activators of human choline transporter CHT. Q9GZV3. AID 488977. B-score at 10 µM. CHT-expressing cells, membrane potential dye, choline EC20; hits give high values; LV-AA mutant CHT in HEK293 cells. 310,000 tested, 0.49% active;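 active = initial fluorescence not abnormally high and integrated response B-score, plate-corrected, over 3 SD above library mean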
HDAC3 inh: human HDAC3 inhibition; 320,000 tested, 0.15% active; O15379; inhibition, % at 8.3 µM; recombinant HDAC3, fluorogenic peptide/trypsin coupled, fluorescence; in the data active = inhibition above about 26%, passing the limit was not always enough; inconclusive = no clear call, values can overlap the other calls
Target sequence (O15379 whole entry, looked up): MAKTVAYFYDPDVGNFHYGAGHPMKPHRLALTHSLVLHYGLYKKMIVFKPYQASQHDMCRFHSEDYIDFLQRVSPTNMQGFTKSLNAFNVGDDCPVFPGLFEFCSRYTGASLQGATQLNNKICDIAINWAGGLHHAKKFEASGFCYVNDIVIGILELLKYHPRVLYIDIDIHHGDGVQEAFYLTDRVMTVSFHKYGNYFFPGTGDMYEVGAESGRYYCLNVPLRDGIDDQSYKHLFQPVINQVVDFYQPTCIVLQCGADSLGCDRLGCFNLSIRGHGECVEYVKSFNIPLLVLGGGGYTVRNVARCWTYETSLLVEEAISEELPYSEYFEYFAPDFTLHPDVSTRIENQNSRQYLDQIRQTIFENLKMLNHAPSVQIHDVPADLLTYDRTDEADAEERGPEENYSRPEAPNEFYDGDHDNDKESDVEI
PHOSPHO1 inh: PHOSPHO1 (human) inhibition | 290,000 tested, 1.1% active | recombinant PHOSPHO1, absorbance phosphatase assay | inhibition, % at 13.3 µM | Q8TCT1 | AID 1565; in the data active = inhibition above about 60%
* hit, by the source's call; i = inactive; ? = inconclusive; nt = no result given.

SMILES | ANO1 block | TMEM16A act | CHT block | CHT PAM | HDAC3 inh | PHOSPHO1 inh
c1nc2n(n1)C1=C(CCCC1)C1(CCCCC1)N2 | i | -4.83* | i | i | 2.6 | 28.5
Cc1ccc(S(=O)(=O)N2[C@@H](c3ccc(Cl)cc3)C(C(=O)O)=CC[C@H]2c2cccc(Cl)c2)cc1 | 100* | i | i | i | -2.0 | nt
Cc1[nH]c2ccccc2c1C(=O)C(=O)N1CCN(c2ccccc2)CC1 | i | i | i | i | 8.9 | 38.3
COCCCNC(=O)C1C2C=CC3(CN(Cc4ccc(C)cc4)C(=O)C13)O2 (stereo not drawn) | i | i | i | i | -3.1 | 60.1*
CCC(C)C(=O)Nc1nc(C)c(-c2csc(Nc3ccccc3OC)n2)s1 (stereo not drawn) | i | i | i | i | 16.1 | 74.3*
CC(CO)(CO)NCc1ccc(-c2ccccc2)cc1 | i | i | i | i | nt | -16.4
Cc1c(C(=O)Nc2ccccc2C(=O)N2CCCC2)cccc1[N+](=O)[O-] | i | i | i | i | 0.0 | 34.9
COc1ccc(C(=O)n2cnc3ccccc32)cc1Br | i | i | i | i | 9.3 | nt
C#CCOCCOCCOCCNc1nc(N2CCN(C(=O)CCCCCCCCCCNC(=O)[C@@H](CCC(=O)O)n3cc(CCCCCN)nn3)CC2)nc(N2CCN(C(=O)CCCCCCCCCCNC(=O)[C@H](CO)n3cc(CCCCCN)nn3)CC2)n1 | i | i | i | i | 5.4 | nt
CCN(CC)CCNC(=O)c1ccc(NC(=O)c2ccc(S(=O)(=O)N3CCCCCC3)cc2)cc1 | i | i | i | i | 2.9 | nt
Cc1csc(Sc2nc3c(c(=O)[nH]c(=O)n3C)n2Cc2ccccc2Cl)n1 | i | i | i | i | 11.8 | -6.1
Cc1nc2nc(SCc3ccccc3)nn2c(C)c1C | nt | i | nt | nt | 0.3 | nt
O=C(NCCc1ccccn1)C1CCCN(S(=O)(=O)Cc2ccccc2)C1 (stereo not drawn) | i | i | i | i | -3.5 | 18.9
COC(C[C@@H]1O[C@@H]1[C@H](O)[C@H](C)OCc1ccccc1)OC | nt | i | nt | nt | nt | 30.9
COc1ccc2c(c1)c(CC(=O)NCc1cc([N+](=O)[O-])ccc1O)c(C)n2C(=O)c1ccc(Cl)cc1 | 100* | i | i | i | -3.6 | 32.6
CC(Sc1nc2ccccc2c(=O)n1CCc1ccc(S(N)(=O)=O)cc1)C(=O)NC(N)=O (stereo not drawn) | i | i | i | i | -7.6 | 8.1
O=C(O)c1ccc(CNCc2ccc(Cl)cc2Cl)cc1 | i | i | i | i | -3.9 | -24.5
O=C(C1=C(O)C(=O)N(CCCN2CCOCC2)C1c1ccccn1)c1cc2ccccc2o1 (stereo not drawn) | i | i | i | i | 6.5 | 78.9*
C=CCN(C(=O)c1csnn1)C(C(=O)NC1CCCCC1)c1ccc(C)cc1 (stereo not drawn) | i | i | i | i | 2.7 | 39.2
CC1(C(=O)CSc2nc3ccccc3[nH]2)CCC(=O)O1 (stereo not drawn) | i | i | i | i | -1.8 | 1.5
CCn1ccc(C(=O)NCCCN2CCCC2=O)n1 | i | i | i | i | -1.0 | 65.4*
O=C(CCc1ccc(S(=O)(=O)N2CCOCC2)cc1)Nc1nc(COc2ccccc2)cs1 | 25* | i | i | i | -3.0 | 2.6
CCOc1cccc(C2C(C(=O)c3ccc(C)o3)=C(O)C(=O)N2c2nccs2)c1 (stereo not drawn) | i | i | i | i | 4.6 | 71.1*
COc1cc(OC)cc(C(=O)Nc2ccc(C(=O)NCC3CCCO3)cc2)c1 (stereo not drawn) | i | i | i | i | 9.4 | 19.0
COc1cccc(C2CC(=O)N3CN(c4cccc(Cl)c4C)CSC3=C2C#N)c1OC (stereo not drawn) | i | i | i | i | 50.6* | 88.1*
CNc1nc(OCCNC(=O)Nc2ccccc2)nc(N2CCOCC2)n1 | i | i | i | i | 4.8 | 12.2
O=C1C(Cl)=C(Nc2ccccc2O)C(=O)N1c1ccccc1 | i | nt | i | i | -2.0 | 60.5*

Assay outcomes from PubChem BioAssay.
